# Laboratory results reported in PubChem BioAssay (EPA / NIEHS).
# Inconclusive results are not listed. Active and inactive are the calls of the source. Rule for the calls: active = hit-call score of the fitted dose curve at least 0.9, where 1 is the maximum; inconclusive = response in the unintended direction; inactive = score below 0.9.
# Assays:
# [1] = molecular target: human Peroxisome Proliferator-activated Receptor delta (PPARd), PPARD (gene 5467) (UniProt Q03181); experiment: ATG_PPARd_TRANS: Attagene TRANS-FACTORIAL HepG2 Assay for human Peroxisome Proliferator-activated Receptor delta (PPARd) (AID 2283002)
# human Peroxisome Proliferator-activated Receptor delta (PPARd), PPARD (gene 5467), sequence (Q03181 whole entry, looked up, the tested form may be a part): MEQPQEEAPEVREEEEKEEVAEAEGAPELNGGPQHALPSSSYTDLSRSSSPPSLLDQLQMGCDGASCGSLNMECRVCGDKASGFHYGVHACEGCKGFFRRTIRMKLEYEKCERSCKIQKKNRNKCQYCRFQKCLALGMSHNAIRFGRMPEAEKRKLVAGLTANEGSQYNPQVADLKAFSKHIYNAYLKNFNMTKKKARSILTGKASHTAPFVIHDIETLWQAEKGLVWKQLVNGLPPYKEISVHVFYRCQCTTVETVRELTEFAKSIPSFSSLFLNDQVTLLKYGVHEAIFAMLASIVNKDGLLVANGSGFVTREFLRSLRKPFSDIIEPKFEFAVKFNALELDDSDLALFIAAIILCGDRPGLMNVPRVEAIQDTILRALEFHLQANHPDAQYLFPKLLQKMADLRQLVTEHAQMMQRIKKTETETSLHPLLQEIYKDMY
# In short: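 Read-out: reporter mRNA induction, quantified by fluorescent RT-PCR products resolved by capillary electrophoresis. Human HepG2 liver cells carried transiently transfected Gal4-UAS reporter constructs with chimeric NR-Gal4 fusions. Cells were dosed for 24 h; DMSO served as baseline.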
# [2] = molecular target: Peroxisome proliferator-activated receptor gamma (Homo sapiens) (UniProt P37231); experiment: ATG_PPARg_TRANS: Attagene TRANS-FACTORIAL HepG2 Assay for human Peroxisome Proliferator-activated Receptor-gamma (PPARg) (AID 2283007)
# Peroxisome proliferator-activated receptor gamma (Homo sapiens), sequence (P37231 whole entry, looked up, the tested form may be a part): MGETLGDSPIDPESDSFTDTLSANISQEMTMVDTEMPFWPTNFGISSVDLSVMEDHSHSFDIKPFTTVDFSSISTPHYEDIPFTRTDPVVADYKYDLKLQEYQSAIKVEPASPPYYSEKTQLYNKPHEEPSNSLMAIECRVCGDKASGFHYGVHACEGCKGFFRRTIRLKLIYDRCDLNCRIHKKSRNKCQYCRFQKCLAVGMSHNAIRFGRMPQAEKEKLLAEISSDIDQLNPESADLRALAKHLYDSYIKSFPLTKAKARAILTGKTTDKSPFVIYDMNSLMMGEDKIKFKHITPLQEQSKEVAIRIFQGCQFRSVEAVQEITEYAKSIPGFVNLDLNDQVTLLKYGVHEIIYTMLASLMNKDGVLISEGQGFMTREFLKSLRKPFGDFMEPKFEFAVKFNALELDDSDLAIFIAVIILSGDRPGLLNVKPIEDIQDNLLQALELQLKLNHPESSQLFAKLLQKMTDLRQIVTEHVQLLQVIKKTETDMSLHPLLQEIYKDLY
# In short: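 Chimeric NR-Gal4 transactivation is measured in transiently transfected HepG2 cells by reporter mRNA induction at 24 h. Detection uses RT-PCR with fluorescent labelling and capillary electrophoresis; DMSO defines baseline.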
# [3] = molecular target: Nuclear receptor subfamily 1 group I member 2 (Homo sapiens) (UniProt O75469); experiment: ATG_PXR_TRANS: Attagene TRANS-FACTORIAL HepG2 Assay for human Pregnane X Receptor (PXR) (AID 2283008)
# Nuclear receptor subfamily 1 group I member 2 (Homo sapiens), sequence (O75469 whole entry, looked up, the tested form may be a part): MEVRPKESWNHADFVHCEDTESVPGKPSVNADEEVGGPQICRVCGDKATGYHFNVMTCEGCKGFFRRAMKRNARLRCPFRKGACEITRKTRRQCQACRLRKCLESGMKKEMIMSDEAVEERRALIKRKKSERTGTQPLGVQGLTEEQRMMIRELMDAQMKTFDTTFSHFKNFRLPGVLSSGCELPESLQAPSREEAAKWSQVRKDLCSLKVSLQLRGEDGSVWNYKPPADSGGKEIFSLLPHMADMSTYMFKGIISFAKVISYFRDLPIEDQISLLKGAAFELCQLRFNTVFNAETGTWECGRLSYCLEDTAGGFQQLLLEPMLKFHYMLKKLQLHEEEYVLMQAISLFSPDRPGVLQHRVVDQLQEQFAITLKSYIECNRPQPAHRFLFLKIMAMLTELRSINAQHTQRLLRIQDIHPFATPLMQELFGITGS
# In short: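 Transactivation by exogenous PXR–GAL4 fusion measured as reporter transcript induction after 24 h compound treatment of transfected human HepG2 cells. Read-out via RT-PCR and capillary electrophoresis of labelled fragments, fitted upward relative to DMSO.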
# [4] = molecular target: human Retinoic Acid Receptor gamma (RARg), RARG (gene 5916) (UniProt P13631); experiment: ATG_RARg_TRANS: Attagene TRANS-FACTORIAL HepG2 Assay for human Retinoic Acid Receptor gamma (RARg) (AID 2283009)
# human Retinoic Acid Receptor gamma (RARg), RARG (gene 5916), sequence (P13631 whole entry, looked up, the tested form may be a part): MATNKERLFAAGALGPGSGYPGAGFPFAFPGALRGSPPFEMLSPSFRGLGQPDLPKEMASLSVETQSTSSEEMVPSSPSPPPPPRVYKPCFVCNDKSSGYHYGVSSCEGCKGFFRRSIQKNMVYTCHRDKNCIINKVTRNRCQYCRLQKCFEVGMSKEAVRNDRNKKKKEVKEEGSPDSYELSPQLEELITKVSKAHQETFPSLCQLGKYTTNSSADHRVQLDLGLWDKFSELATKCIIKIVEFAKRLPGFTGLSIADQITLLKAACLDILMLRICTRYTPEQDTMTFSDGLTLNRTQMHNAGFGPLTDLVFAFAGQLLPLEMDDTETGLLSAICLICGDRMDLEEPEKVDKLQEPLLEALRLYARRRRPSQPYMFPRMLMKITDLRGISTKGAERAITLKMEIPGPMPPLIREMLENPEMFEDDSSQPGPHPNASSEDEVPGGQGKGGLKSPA
# In short: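 TRANS format measured activity of exogenous NR-GAL4 fusion (RARg) in transfected HepG2 liver cells after 24 h dosing. Induced reporter RNA was detected by RT-PCR/capillary electrophoresis fluorescence, analysed in the positive direction against DMSO.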
# [5] = molecular target: Retinoic acid receptor alpha (Homo sapiens) (UniProt P10276); experiment: ATG_RARa_TRANS: Attagene TRANS-FACTORIAL HepG2 Assay for human Retinoic Acid Receptor alpha (RARa) (AID 2283005)
# Retinoic acid receptor alpha (Homo sapiens), sequence (P10276 whole entry, looked up, the tested form may be a part): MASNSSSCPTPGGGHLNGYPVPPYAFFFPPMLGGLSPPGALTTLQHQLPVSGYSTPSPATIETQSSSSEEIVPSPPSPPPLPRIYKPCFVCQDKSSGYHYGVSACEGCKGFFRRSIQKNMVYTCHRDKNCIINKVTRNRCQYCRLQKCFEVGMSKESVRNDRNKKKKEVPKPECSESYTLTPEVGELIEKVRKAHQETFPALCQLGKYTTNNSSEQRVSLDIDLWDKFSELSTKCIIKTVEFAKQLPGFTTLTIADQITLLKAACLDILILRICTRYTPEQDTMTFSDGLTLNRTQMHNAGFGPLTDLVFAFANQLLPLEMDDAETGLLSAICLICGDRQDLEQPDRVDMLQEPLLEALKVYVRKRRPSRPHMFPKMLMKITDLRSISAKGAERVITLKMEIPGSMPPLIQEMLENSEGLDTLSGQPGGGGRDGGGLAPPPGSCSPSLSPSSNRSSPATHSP
# In short: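 HepG2 transiently transfected with multiplex GAL4-UAS reporter units including a human RARa–GAL4 chimera; 24 h compound exposure. Reporter mRNA quantified by RT-PCR, 6-FAM labeling and capillary electrophoresis; gain of signal versus DMSO.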
# [6] = molecular target: human RAR-related Orphan Receptor beta (RORb), RORB (gene 6096) (UniProt Q92753); experiment: ATG_RORb_TRANS: Attagene TRANS-FACTORIAL HepG2 Assay for human RAR-related Orphan Receptor beta (RORb) (AID 2283010)
# human RAR-related Orphan Receptor beta (RORb), RORB (gene 6096), sequence (Q92753 whole entry, looked up, the tested form may be a part): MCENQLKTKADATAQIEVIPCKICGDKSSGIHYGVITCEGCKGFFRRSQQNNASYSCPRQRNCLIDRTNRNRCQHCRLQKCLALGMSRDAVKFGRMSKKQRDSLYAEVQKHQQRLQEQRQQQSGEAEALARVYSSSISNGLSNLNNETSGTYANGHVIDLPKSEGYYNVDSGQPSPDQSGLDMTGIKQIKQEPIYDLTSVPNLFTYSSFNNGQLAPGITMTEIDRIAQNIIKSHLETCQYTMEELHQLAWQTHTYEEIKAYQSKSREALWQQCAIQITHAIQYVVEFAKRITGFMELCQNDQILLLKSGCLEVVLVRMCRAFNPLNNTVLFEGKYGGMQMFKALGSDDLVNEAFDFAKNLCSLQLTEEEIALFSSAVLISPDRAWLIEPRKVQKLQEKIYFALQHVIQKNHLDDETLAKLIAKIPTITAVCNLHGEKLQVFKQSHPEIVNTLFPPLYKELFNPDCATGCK
# In short: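 Transfect HepG2 with multiple GAL4-UAS reporter transcription units; dose chemicals for 24 h; isolate RNA, reverse-transcribe and PCR-amplify reporter sequences; label, digest and resolve fragments by capillary electrophoresis; fit increases relative to DMSO.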
# [7] = molecular target: human Retinoic Acid Receptor beta (RARb), RARB (gene 5915) (UniProt P10826); experiment: ATG_RARb_TRANS: Attagene TRANS-FACTORIAL HepG2 Assay for human Retinoic Acid Receptor beta (AID 2283004)
# human Retinoic Acid Receptor beta (RARb), RARB (gene 5915), sequence (P10826 whole entry, looked up): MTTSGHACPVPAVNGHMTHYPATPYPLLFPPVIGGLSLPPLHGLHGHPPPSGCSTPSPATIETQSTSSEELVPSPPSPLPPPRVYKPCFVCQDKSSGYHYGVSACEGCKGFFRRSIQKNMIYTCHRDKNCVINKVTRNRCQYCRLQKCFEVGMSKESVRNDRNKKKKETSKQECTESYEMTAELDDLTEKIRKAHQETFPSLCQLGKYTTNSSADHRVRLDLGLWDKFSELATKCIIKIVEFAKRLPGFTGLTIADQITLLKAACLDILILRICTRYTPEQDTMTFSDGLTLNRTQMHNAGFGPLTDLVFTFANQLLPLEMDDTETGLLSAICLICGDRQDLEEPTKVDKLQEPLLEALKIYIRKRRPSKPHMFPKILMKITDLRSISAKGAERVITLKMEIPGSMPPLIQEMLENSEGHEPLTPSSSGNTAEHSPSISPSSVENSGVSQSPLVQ
# In short: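 Transient transfection of HepG2 with multiple reporter units → chemical dosing, 24 h → total RNA isolation → RT with oligo(dT) → reporter-specific PCR, 6-FAM primer extension, HpaI digest → capillary electrophoresis. Positive direction vs DMSO control.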
structure (smiles),measurement,setting,value
CC(=O)OCCC1CCCCC1,outcome,[1],inactive
same,outcome,[2],inactive
same,outcome,[3],inactive
CCN(CCO)c1cccc(C)c1,outcome,[1],inactive
same,outcome,[2],inactive
same,AC50,[3],27 µM (active)
same,outcome,[4],inactive
Cc1ccc(C2OC[C@@H]3OC(c4ccc(C)cc4)O[C@H]([C@H](O)CO)[C@@H]3O2)cc1 (stereo partly drawn),outcome,[1],inactive
same,outcome,[5],inactive
same,outcome,[2],inactive
same,outcome,[3],inactive
same,outcome,[6],inactive
O=CC1CC1,outcome,[1],inactive
same,outcome,[5],inactive
same,outcome,[4],inactive
CCOCC(=O)O,outcome,[1],inactive
same,outcome,[3],inactive
O=C(c1ccccc1)C1CCC1,outcome,[1],inactive
same,outcome,[2],inactive
same,outcome,[3],inactive
same,outcome,[6],inactive
COC=O,outcome,[1],inactive
same,outcome,[7],inactive
same,outcome,[3],inactive
same,outcome,[4],inactive
C=CC(C)(CCC=C(C)C)OC(=O)CC(C)C (stereo not drawn),outcome,[1],inactive
same,AC50,[3],11.8 µM (active)
CC(C)c1ccc(C=O)cc1,outcome,[1],inactive
same,outcome,[2],inactive
same,outcome,[3],inactive
C=C[C@](C)(O)CC[C@@H]1[C@@]2(C)CCCC(C)(C)[C@@H]2CC[C@@]1(C)O,outcome,[1],inactive
same,outcome,[2],inactive
same,AC50,[3],0.331 µM (active)
O=C1CCC(=O)N1Cl,outcome,[1],inactive
same,outcome,[3],inactive
c1ccc(CCCc2ccncc2)cc1,outcome,[1],inactive
same,AC50,[2],13.9 µM (active)
same,outcome,[3],inactive
CC(=O)OC(C)C,outcome,[1],inactive
same,outcome,[5],inactive
same,outcome,[3],inactive
same,outcome,[4],inactive
Cc1oncc1C(=O)Nc1ccc(C(F)(F)F)cc1,outcome,[1],inactive
same,AC50,[2],41.1 µM (active)
same,outcome,[4],inactive
Cc1ccc2c(c1)C(=O)c1ccccc1C2=O,outcome,[1],inactive
same,AC50,[2],15.1 µM (active)
same,AC50,[3],6.18 µM (active)
same,outcome,[4],inactive
NCCCN1CCN(CCCN)CC1,outcome,[1],inactive
same,outcome,[5],inactive
same,outcome,[3],inactive
same,outcome,[4],inactive
Cc1cc(C)c(C)cc1C,outcome,[1],inactive
same,outcome,[2],inactive
O=S(=O)(Oc1ccc(Cl)cc1Cl)c1ccccc1,outcome,[1],inactive
same,AC50,[2],29.5 µM (active)
same,AC50,[3],2.19 µM (active)
